Laboratory results as given in PubChem BioAssay (Tox21).
Records with an inconclusive call do not appear. A number with no mark means an inactive call. Unless noted, the call rests on the fitted dose curve; in most records, active means well fitted cell-killing curve with a large enough effect in the repeat runs; inconclusive means weak or mixed curves, or effect the other way; inactive means no such curve, though single readings can be large or run the other way.

Target: Bile acid receptor (Homo sapiens) (UniProt Q96RI1)
Sequence (Q96RI1 whole entry, looked up): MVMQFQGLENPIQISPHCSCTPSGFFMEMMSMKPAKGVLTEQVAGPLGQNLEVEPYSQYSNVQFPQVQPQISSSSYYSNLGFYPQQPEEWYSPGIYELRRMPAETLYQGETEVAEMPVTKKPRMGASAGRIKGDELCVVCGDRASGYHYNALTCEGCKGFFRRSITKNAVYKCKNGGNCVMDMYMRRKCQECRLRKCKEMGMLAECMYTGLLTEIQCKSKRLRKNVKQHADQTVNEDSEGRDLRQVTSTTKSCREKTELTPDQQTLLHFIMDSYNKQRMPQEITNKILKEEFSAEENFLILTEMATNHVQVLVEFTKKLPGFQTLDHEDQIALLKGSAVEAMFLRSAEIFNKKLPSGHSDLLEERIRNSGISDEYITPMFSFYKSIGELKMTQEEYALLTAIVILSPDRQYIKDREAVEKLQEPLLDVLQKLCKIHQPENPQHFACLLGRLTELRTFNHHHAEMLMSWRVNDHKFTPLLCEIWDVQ
Experiment: qHTS assay to identify small molecule antagonists of the farnesoid-X-receptor (FXR) signaling pathway (AID 743217; active means well fitted inhibition curve with a large enough effect in the signal ratio in the repeat runs, not every such curve was filed as active; the % refers to the signal ratio)
Conditions: HEK293T FXR-UAS-bla, beta-lactamase ratio, CDCA-stimulated, 16 h; series mostly up to 62.6 µM; activity change, negative = inhibition: at the top concentration
Method in brief: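 Antagonist mode: chenodeoxycholic acid at 50 uM final stimulates a UAS-driven beta-lactamase reporter in HEK 293T FXR-bla cells during 16 h, 37C compound exposure. Read-out is FRET substrate fluorescence after 2 h at room temperature.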
On the % scale 0 is the no-effect control and ±100 the full control effect.

| Compound | activity change, negative = inhibition |
| --- | --- |
| NS(=O)(=O)c1ccccc1OC(F)(F)F | -5.19% |
| CCOC(=O)CC#N | -1.22% |
| CC(=O)OCC(=O)[C@@]1(O)[C@H](OC(C)=O)C[C@H]2[C@@H]3CCC4=CC(=O)C=C[C@]4(C)[C@@]3(F)[C@@H](O)C[C@@]21C | 4.51% |
| COCCOCCOCCOC | 2.9% |
| C=COCCOCCOC=C | 0.757% |
| BrC/C=C/CBr | -0.017% [at 29.1 µM] |
| CCCCCCCCCCCCC | 11.4% |
| C/C=C(\C)C(=O)OCC/C=C\CC | 2.15% |
| CNC(=O)NC | -1.07% [at 81.1 µM] |
| CC1CCC(C(C)(C)S)C(=O)C1 (stereo unspecified) | 2.78% |
| CCCCOC(=O)C(=O)OCCCC | -0.488% |
| CC(C)COC(=O)COc1ccc(Cl)cc1Cl | -1.03% |
| NC(=O)NC(=O)Cc1ccccc1 | 0.774% |
| CC(=O)OCCCc1ccccc1 | -3.6% |
| c1ccccc1 | -2.77% |
| NC(=O)NNC(N)=O | -0.324% |
| Cc1cc(O)c2c(c1)C(=O)c1cccc(O)c1C2=O | 9.71% |
| O=C(O)c1ccccc1C(=O)OCc1ccccc1 | 4.22% |
| CC(C)(CO)[C@@H](O)C(=O)NCCCO | -2.28% |

Test system: not listed separately
Experiment: qHTS assay to identify small molecule agonists of the farnesoid-X-receptor (FXR) signaling pathway - cell viability counter screen (AID 743218); further: nearly all actives have a fitted effect of over 45% in size
Conditions: FXR-bla HEK293T viability, CellTiter-Glo luminescence, 16 h; series mostly up to 62.6 µM; viability change, negative = cytotoxic: at the top concentration
Method in brief: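 Viability counter screen in the same wells: CellTiter-Glo luminescence, 30 min room-temperature incubation, measured after the beta-lactamase read. Cells were GeneBLAzer FXR-UAS-bla HEK 293T, compound-treated 16 h at 37C.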

| Compound | viability change, negative = cytotoxic |
| --- | --- |
| NS(=O)(=O)c1ccccc1OC(F)(F)F | 25% |
| C[C@@H]1C[C@H]2[C@@H]3C[C@H](F)C4=CC(=O)C=C[C@]4(C)[C@@]3(F)[C@@H](O)C[C@]2(C)[C@@]1(O)C(=O)CO | -2.98% |
| CCOC(=O)CC#N | -1.82% |
| BrC/C=C/CBr | -0.558% [at 29.1 µM] |
| C/C=C(\C)C(=O)OCC/C=C\CC | 15.4% |
| CNC(=O)NC | 4.12% [at 81.1 µM] |
| CC(=O)N1CCN(c2ccc(O)cc2)CC1 | 7.12% |
| O=S(=O)(O)CCO | 20.4% [at 81.1 µM] |
| FC(F)(F)c1ccc(Cl)cc1Cl | 29.2% |
| CCCCCCCCCCCCCC(=O)OC | 35.4% |
| CCCCOC(=O)C(=O)OCCCC | 3.38% |
| C[C@H]1O[C@H](O[C@H]2[C@H](O)[C@@H](O)[C@@H](O[C@H]3[C@H](O)[C@@H](O)[C@H](O)O[C@@H]3CO)O[C@@H]2CO)[C@H](O)[C@@H](O)[C@@H]1N[C@H]1C=C(CO)[C@@H](O)[C@H](O)[C@H]1O | 1.71% |
| CC(=O)Nc1ccc(C)cc1 | 4.65% |
| O=C(O)c1c(Cl)ccc(Cl)c1Cl | -4.1% |
| CC(C)COC(=O)COc1ccc(Cl)cc1Cl | 6.49% |
| Cc1nc2ccccc2c(=O)o1 | 4.1% [at 81.1 µM] |
| NC(=O)NC(=O)Cc1ccccc1 | 0.565% |
| Nc1ccc(S(=O)(=O)NC(=O)c2ccccc2)cc1 | -4.25% |
| CCCCCCCCCCCCOC(C)=O | 2.19% |
| c1ccccc1 | 29.5% |
| NC(=O)NNC(N)=O | 11.7% |
| Cc1cc(O)c2c(c1)C(=O)c1cccc(O)c1C2=O | -23.9% |
| O=C(O)c1ccccc1C(=O)OCc1ccccc1 | 4.54% |
| CC(C)(CO)[C@@H](O)C(=O)NCCCO | 7.57% |

Target: Bile acid receptor (Homo sapiens) (UniProt Q96RI1)
Experiment: qHTS assay to identify small molecule agonists of the farnesoid-X-receptor (FXR) signaling pathway (AID 743220; active means well fitted activation curve with a large enough effect in the signal ratio in the repeat runs, not every such curve was filed as active; the % refers to the signal ratio)
Conditions: HEK293T FXR-UAS-bla, beta-lactamase FRET ratio, 16 h; series mostly up to 62.6 µM; activation: at the top concentration
Method in brief: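 FXR-UAS-bla HEK 293T cells carrying a UAS-driven beta-lactamase reporter were plated for 5 h at 37C/5% CO2, then exposed to DMSO-dissolved Tox21 10K compounds for 16 h at 37C. A LiveBLAzer B/G FRET substrate was loaded for 2 h at room temperature before fluorescence reading.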

| Compound | activation |
| --- | --- |
| NS(=O)(=O)c1ccccc1OC(F)(F)F | 0.283% |
| CCOC(=O)CC#N | 1.59% |
| CC(=O)OCC(=O)[C@@]1(O)[C@H](OC(C)=O)C[C@H]2[C@@H]3CCC4=CC(=O)C=C[C@]4(C)[C@@]3(F)[C@@H](O)C[C@@]21C | -3.3% |
